In the supplement of paper PMC13380429:
Values without a mark were called inactive.

Tested on: Vero E6 infected with SARS-CoV-2
Test: inhibition of SARS-CoV-2 cytopathic effect; higher = more antiviral protection, active = above 15
Details: 48 h

SMILES | inhibition of SARS-CoV-2 cytopathic effect (1 nM) [%] | inhibition of SARS-CoV-2 cytopathic effect (8.33 nM) [%] | inhibition of SARS-CoV-2 cytopathic effect (100 nM) [%] | inhibition of SARS-CoV-2 cytopathic effect (833.33 nM) [%] | inhibition of SARS-CoV-2 cytopathic effect (10000 nM)
CC(C)C1=C2[C@H]3CC[C@@H]4[C@@]5(C)CC[C@H](OC(=O)CC(C)(C)C(=O)O)C(C)(C)[C@@H]5CC[C@@]4(C)[C@]3(C)CC[C@@]2([C@@H](O)CN(CCN(C)C)Cc2ccc(Cl)cc2)CC1=O | -0.51 | 1.17 | -0.05 | 0.73 | -1.86%
C=C1C(=O)O[C@@H]2/C=C(\C)CC/C=C(\C)CC[C@@H]12 [costunolide] | -0.97 | -0.24 | -0.99 | 2.87 | 19.3% (active)
COc1ccc(-c2oc3c(CC=C(C)C)c(O[C@@H]4O[C@H](CO)[C@@H](O)[C@H](O)[C@H]4O)cc(O)c3c(=O)c2O[C@@H]2O[C@@H](C)[C@H](O)[C@@H](O)[C@H]2O)cc1 [icariin] | 4.38 | 3.84 | 1.25 | -0.92 | -4.04%
CCc1nc(N)nc(N)c1-c1ccc(Cl)cc1 [pyrimethamine] | 2.57 | 3.29 | 2.35 | 1.69 | -1.07%
Oc1cc(O)c2c(c1)O[C@H](c1ccc(O)c(O)c1)[C@@H](O)C2 [cianidanol] | -1.29 | 0.71 | -1.15 | -0.95 | -2.3%
c1ccc(COCCCc2c[nH]cn2)cc1 [proxyfan] | -1.62 | -1.11 | -0.96 | 0.04 | -3.35%
O=C(O)c1c(Cl)c(Cl)c(Cl)c(Cl)c1-c1c2cc(I)c(=O)c(I)c-2oc2c(I)c(O)c(I)cc12 [rose-bengal] | -2.56 | -2.17 | 1.8 | -2.12 | -13.9%
Cc1c(C(=O)Nc2ccc(N3C[C@@H](C)O[C@@H](C)C3)nc2)cccc1-c1ccc(OC(F)(F)F)cc1 [sonidegib] | 1.64 | -0.28 | -1.14 | -2.32 | -7.02%
C/C(=N\NC(=O)[C@@H]1C(=O)NC[C@H]1c1ccccc1)c1cccc(Br)c1 | -1.05 | 1.12 | 1.69 | -2.01 | -2.3%
C[C@H]1C[C@H]2[C@@H]3CCC4=CC(=O)C=C[C@]4(C)[C@H]3C(=O)C[C@]2(C)[C@@]1(O)C(=O)CO [Betapar (Meprednisone)] | 0.88 | 0.92 | 2.1 | 0.12 | 4.2%
Nc1nc(-c2nn(Cc3ccccc3F)c3ncccc23)ncc1C1CC1 | 1.54 | 2.15 | -0.39 | -2.42 | -5.17%
CCCC[C@@H](C=O)NC(=O)[C@H](CC(C)C)NC(=O)OCc1ccccc1 [calpeptin] | -1.61 | -1.53 | -2.86 | 14.7 | 66.9% (active)
CCOC(=O)N1c2ccc(C(F)(F)F)cc2[C@@H](N(Cc2cc(C(F)(F)F)cc(C(F)(F)F)c2)C(=O)OC)C[C@H]1CC | 0.17 | 0.5 | 0.49 | 1.09 | 1.77%
Nc1ncc2c(n1)CC(c1ccco1)CC2=O (stereo not given) | 2.9 | 3.51 | 2.68 | 4.74 | 3.17%
Cc1cc(C)c(S(=O)(=O)Nc2cccc(C(F)(F)F)c2)c(C)c1 | -1.28 | 1.26 | 1.15 | 1.42 | 2.48%
CCc1ccc(OCc2ccccc2C(=O)Nc2ccc3nc(C)cc(N)c3c2)cc1 | 0.87 | 3.61 | 2.46 | 1.94 | -28.4%
CCCN(C/C=C/I)[C@H]1CCc2ccc(O)cc2C1 [7-hydroxy-PIPAT] | -0.76 | 0.14 | -1.03 | -0.19 | -1.39%
Nc1ccc(S(=O)(=O)Nc2ccc(Cl)nn2)cc1 [sulfachlorpyridazine] | 0.57 | -0.21 | 1.77 | -1.32 | 0.69%
CCOC(=O)Nc1ccc(NCc2c(C)cc(C)cc2C)cc1N | 0.63 | 1.07 | -0.41 | -0.67 | 2.16%
COc1ccc([C@@H]2CC(=O)c3c(O)cc(O)cc3O2)cc1O [hesperetin] | 1.09 | 3.18 | 4.54 | 0.97 | 0.11%

SMILES | inhibition of SARS-CoV-2 cytopathic effect (1 nM) [%] | inhibition of SARS-CoV-2 cytopathic effect (8.33 nM) [%] | inhibition of SARS-CoV-2 cytopathic effect (100 nM) [%] | inhibition of SARS-CoV-2 cytopathic effect (833.33 nM) [%] | inhibition of SARS-CoV-2 cytopathic effect (10000 nM)
N#CSc1cc(SC#N)c(N)nc1N | -1.78 | 0.62 | 3.56 | 0.7 | 11.2%
O=c1c(-c2ccc(O)cc2)coc2c([C@@H]3O[C@H](CO)[C@@H](O)[C@H](O)[C@H]3O)c(O)ccc12 [kakonein] | -2.72 | -3.42 | -3.81 | -5.79 | -6.74%
CCCCC1(COC(=O)CCC(=O)O)C(=O)N(c2ccccc2)N(c2ccccc2)C1=O [suxibuzone] | -0.21 | -4.18 | -2.21 | -3.64 | 0.42%
CC1CCc2cc(F)cc3c(=O)c(C(=O)O)cn1c23 (stereo not given) [flumequine] | -0.77 | 0.46 | -0.95 | -0.27 | -0.64%
O=C(NC[C@H](O)CO)c1ccncc1Nc1ccc(I)cc1F | -1.62 | -4.02 | -9.84 | -13.5 | -14.7%
O=[N+]([O-])c1ccc(O)c([N+](=O)[O-])c1 [2,4-dinitrophenol] | 2.74 | 2.11 | 5.04 | 2.61 | 2.69%
CCCNCC(O)COc1ccccc1C(=O)CCc1ccccc1 (stereo not given) [propafenone] | -2.13 | -0.69 | 2.83 | 3.83 | -0.5%
CC(C)(C)NCC(O)CSc1nc(-c2ccc(C(N)=O)s2)cs1 (stereo not given) [arotinolol] | -12.3 | -9.63 | -11 | -9.7 | -6.09%
CCCC(CCC)C(=O)Nc1ccn([C@@H]2O[C@H](CO)[C@@H](O)C2(F)F)c(=O)n1 | -0.06 | -1.71 | -2.25 | -0.4 | -4.21%
C[C@@H](NCCCc1cccc(C(F)(F)F)c1)c1cccc2ccccc12 [cinacalcet] | 1.8 | 2.9 | 0.77 | -2.27 | -3.52%
O=C(O)C[C@H]1CC[C@H](c2ccc(-c3ccc(Nc4ccc(C(F)(F)F)nc4)cn3)cc2)CC1 | -1.27 | 0.84 | -0.93 | -2.65 | 1.98%
Cc1cc(C(=O)Nc2cc(Oc3ccc4nc(NC(=O)C5CC5)cn4n3)ccc2C)n(C)n1 | -0.96 | -3.26 | -4.84 | -7.63 | -4.87%
COc1ccc(/C=C/CCCCOc2ccc(C(=O)c3cccc(C(=O)O)c3)cc2CCC(=O)O)cc1 | 2.26 | 1.45 | 0.3 | -3.65 | -3.88%
CN(C)CCC(c1ccc(Br)cc1)c1ccccn1 (stereo not given) [brompheniramine] | 4.45 | 3.77 | -3.1 | -0.09 | -4.65%
CCCCOc1ccc(-c2cncc(C(=O)NCc3cccnc3N3CCOCC3)c2)cc1Cl | -0.69 | -2.48 | -0.55 | -1.43 | -3.95%
CN(C)CCCC(=O)Nc1ccc(C(=O)Nc2cccc(Nc3ncc(Cl)c(-c4c[nH]c5ccccc45)n3)c2)cc1 | 1 | -3.04 | -1.78 | -0.35 | -3.93%
O=C1NC(=O)[C@@]2(CCOc3ccc(F)cc32)N1 [sorbinil] | -0.44 | -2.13 | -2.63 | -0.6 | -0.07%
COc1cccc(OC)c1-c1ccc(C[C@H](NC(=O)c2c(Cl)cccc2Cl)C(=O)O)cc1 | 0.68 | 2 | 0.48 | 1.89 | 1.23%
Cc1ccc(C(=O)Nc2ccc(CN3CCN(C)CC3)c(C(F)(F)F)c2)cc1C#Cc1cnc2cccnn12 [ponatinib] | 0.65 | 1.8 | 5.2 | 1.27 | -10.9%
